“And” between values parts separate entries of the source, which are not always exact repeats. Equal entries are not always repeated. Compounds without any hit were thinned out: in the full panel of roughly 83,000, 20% have a hit.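 Assay: single dose, 48 h. Readout: percent growth (0 = no net growth; negative = cell death). Active: <10.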 A number with no mark means an inactive call. The source made the active and inactive calls.

The experiment deals with MDA-MB-468 breast. As to the kind of experiment: NCI-60 one-dose screen, 48 h (100 = growth as untreated, 0 = no growth, -100 = all killed). Conditions: 10 µM unless noted.
As for `O=C(/C=C/c1ccccn1)c1ccc(OCc2nnc(-c3ccc(Cl)cc3)o2)cc1`, the growth was -37.7% (active).

Take `CN(Cc1ccccc1)c1nc(Cl)c(C2CC(c3ccc(Cl)cc3)=Cc3[nH][nH]c(=O)c32)s1` (centres undefined): the growth was 106%.

On to `Cc1ccc(S(=O)(=O)NCCNc2nc(Nc3ccc(N4CCN(C)CC4)cc3)nc3ccsc23)cc1`, for which the growth was 94.1%.

As for `CC(C)(C)OC(=O)N1CC(Cn2cc(C(F)(F)F)c3c(Cl)ncnc32)C1`, the growth was -46.8% (active).

Consider `O=C(COc1ccc(/C=C2\SC(=O)NC2=O)cc1)Nc1ccc(C(=O)/C=C/c2cc3ccccc3nc2Cl)cc1`, for which the growth was 20.6%.

In the case of `C[C@]12CCc3c(ccc4cc(O)ccc34)[C@@H]1CC[C@H]2O`, the growth was 81.3%.

As for `CCCCNC(=O)c1cc(NCc2cc(O)ccc2O)ccc1O`, the growth is 93.6%.

For `O=C(O)c1ccc[n+](CC(=O)N2CCN(c3cc4c(cc3F)c(=O)c(C(=O)O)cn4C3CC3)CC2)c1`, the growth was 81.4%.

As to `CC/C(=C\c1ccc(N(C)C)cc1)c1nc2ccccc2c(=O)[nH]1`, the growth was 91.4%.

As to `Cc1c(C)c2c(c(C)c1OCC(=O)O)CC[C@@](C)(CCC[C@@H](C)CCC[C@@H](C)CCCC(C)C)O2`, the growth was 0.25% [50 µM] (active).

On to `O=C(/C=C/c1cccc(Br)c1)c1ccccc1`, for which the growth is 84.9%.

`COc1cc(C(=O)Nc2cc(O)c(C/C=C(\C)CCC=C(C)C)c(O)c2)cc2c1O[C@]1(C)CC[C@@H](O)C(C)(C)[C@H]1C2`: the growth is 3.89% (active).

For `COc1cccc2c1C(=O)c1c(O)c3c(c(O)c1C2=O)CC(O)(/C(C)=N/NC(=O)CCCCC(=O)N/N=C(\C)C1(O)Cc2c(O)c4c(c(O)c2C(OC2CC(N)C(O)C(C)O2)C1)C(=O)c1c(OC)cccc1C4=O)CC3OC1CC(N)C(O)C(C)O1` (centres undefined), the growth is -1.37% [5 µM] (active).

Take `Cc1ccc(/C=N\NC(=O)c2[nH]c3ccc(F)cc3c2-c2ccccc2)cc1`: the growth was -14.5% (active).

On to `O=C(Nc1ccc(C2=NCCCN2)cc1)c1ccc(C(=O)Nc2ccc(C3=NCCCN3)cc2)nc1`, for which the growth was 102%.

`CCNCCNc1cc(C2CCCC2)c(C#N)c2nc3ccccc3n12`: the growth is -25.5% (active).

`CN1CCN(Cc2ccc(NC(=O)c3ccc(C#Cc4c(N)ncc5ccc(F)cc45)cc3)cc2C(F)(F)F)CC1`: the growth was -73.6% (active).

Turning to `Cn1cc(-c2nn3cc(-c4cccnc4)nc3s2)c2cc(F)ccc21`, the growth was 66.3%.

`O=c1oc2ccc(-c3ccc(F)cc3F)cc2c(=O)n1-c1cccc(C(F)(F)F)c1`: the growth is -12.8% (active) and -5.33% (active).

With `C=C1C(=O)O[C@H]2[C@H]1CC/C(COC(=O)Nc1nc3ccccc3[nH]1)=C\CC[C@@]1(C)O[C@@H]21`, the growth was 36.9%.

`CCCCCCOc1ccc(/C=N/Nc2cc(C)nc3ccc(Br)cc23)cc1`: the growth is -78.6% (active).

With `COc1cc(CNC(=O)CCCC/C=C/C(C)C)ccc1OCc1nnc(Nc2ccccc2F)o1`, the growth was 58.9%.

Turning to `COc1ccc(-c2nn(-c3ccc(NC(=O)c4cc(C(F)(F)F)cc(C(F)(F)F)c4)cc3)cc2-c2ccncc2)cc1Cl`, the growth is 77.1%.

As to `COc1ccc(Cn2cc(C(=O)Nc3cccnc3Nc3ccccc3)nn2)cc1`, the growth was 92.9%.

Consider `COc1ccc(-c2cn(-c3cccc(C(=O)/C=C/c4cc(OC)c(OC)c(OC)c4)c3)c(=O)[nH]2)cc1OC`, for which the growth is 98.1%.

For the compound `COc1cccc(NC(=O)c2sc3nc(C)c(C(O)c4ccccc4)cc3c2N)c1` (centres undefined), the growth was 14.3%.

With `O=C(Cn1cc(CN2C(=O)c3ccc([N+](=O)[O-])cc3C2=O)nn1)Nc1ccccc1Br`, the growth is 111%.

`CN(C)c1ccc(/C=N/Nc2nc(N/N=C/c3ccc(N(C)C)cc3)nc(N3CCOCC3)n2)cc1`: the growth is 97.8%.

With `O=c1ccn(C2OC(F)(CO)C(O)C2F)c(=O)[nH]1` (centres undefined), the growth was 126%.

In the case of `O=[N+]([O-])c1cc2c(ccc3occc32)o1`, the growth was -8.85% (active).

As to `CCN(CC)CC(C)(C)C(=O)/C=C/c1ccccc1`, the growth was -15.2% (active).

With `O=S(=O)(NCCNc1nccc(-c2c(-c3cccc(O)c3)nc3occn23)n1)c1ccccc1`, the growth is 88.4%.

Consider `CN1CCN(Cc2ccc(C(=O)Nc3cncc(C#Cc4cnc(N)c5ccccc45)c3)cc2C(F)(F)F)CC1`, for which the growth is -61.9% (active).

Turning to `Nc1ccc(-c2csc(-n3[nH]c(=O)ccc3=O)n2)cc1`, the growth was 99.3%.

Values taken from PubChem BioAssay (NCI).
